# Measurements from PubChem BioAssay (NCATS).
# Records with an inconclusive call do not appear. Entries that show only a call come without a potency. Unmarked numbers belong to inactive results. Calls of active or inactive are those of the source. The call rests on the fitted dose curve; in most records, active means well fitted curve in the direction sought with a large enough effect; inconclusive means small, poorly fitted or top-dose-only effect, or another doubt; inactive means no such curve, though single readings can be large; an effect the other way counts as inactive or inconclusive.
# Key:
# [1] = system: NIH3T3; assay: Cytotoxic Profiling of Annotated Libraries Using Quantitative High-Throughput Screening (AID 1296008); settings: Five cell lines viability, CellTiter-Glo ATP luminescence, 48-72 h; max response: hits give low values; further: nearly all actives have a fitted effect of over 60% in size
# In short: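 Cytotoxicity was measured as CellTiter-Glo ATP luminescence, read after 10 min at room temperature. Compound treatment of the cells lasted 48 or 72 hr at 37 degrees Celsius in a qHTS format.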
# [2] = system: MCC-13; assay: qHTS assay to identify novel small-molecules to repurpose for Merkel cell carcinoma treatment (AID 1296009); settings: MCC and control cell lines, CellTiter-Glo viability, 72 h; series mostly up to 46 µM; further: nearly all actives have a fitted effect of over 60% in size
# In short: (§1)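 Cell viability measured by CellTiter-Glo following 72 hr compound treatment at 37 degree celsius, with NPC and MIPE libraries tested in 8- and 11-point concentration series.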
# [3] = system: MCC-26; assay: as above; settings: MCC and control cell lines, CellTiter-Glo viability, 72 h; series mostly up to 46 µM
# In short: as §1
# [4] = system: MKL-1; assay: as above; settings: MCC and control cell lines, CellTiter-Glo viability, 72 h; series mostly up to 46 µM
# In short: as §1
# [5] = system: MKL-2; assay: as above; settings: MCC and control cell lines, CellTiter-Glo viability, 72 h; series mostly up to 46 µM
# In short: as §1
# [6] = system: NIH3T3; assay: as above; settings: MCC and control cell lines, CellTiter-Glo viability, 72 h; at 44.8 µM (top of the series) unless noted
# In short: as §1
# [7] = system: UISO; assay: as above; settings: MCC and control cell lines, CellTiter-Glo viability, 72 h; series mostly up to 46 µM
# In short: as §1
# [8] = system: WaGa; assay: as above; settings: MCC and control cell lines, CellTiter-Glo viability, 72 h; series mostly up to 46 µM
# In short: as §1
# [9] = system: C33A; assay: Primary qHTS to identify gynecologic anti-cancer compounds using libraries of approved drugs and bioactive compounds (AID 1345084); settings: Gynecologic cancer cell panel viability, ATPlite luminescence, 48 h; series mostly up to 57.5 µM; further: nearly all actives have a fitted effect of over 55% in size
# In short: (§2)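 Five-concentration response, 48 h; readout is ATP-driven luciferase luminescence.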
# [10] = system: CAOV3; assay: as above; settings: Gynecologic cancer cell panel viability, ATPlite luminescence, 48 h; series mostly up to 57.5 µM
# In short: as §2
# [11] = system: CASKI; assay: as above; settings: Gynecologic cancer cell panel viability, ATPlite luminescence, 48 h; series mostly up to 57.5 µM
# In short: as §2
# [12] = system: Es-2; assay: as above; settings: Gynecologic cancer cell panel viability, ATPlite luminescence, 48 h; series mostly up to 57.5 µM
# In short: as §2
# [13] = system: HeLa; assay: as above; settings: Gynecologic cancer cell panel viability, ATPlite luminescence, 48 h; series mostly up to 57.5 µM
# In short: as §2
# [14] = system: Hek293T; assay: as above; settings: Gynecologic cancer cell panel viability, ATPlite luminescence, 48 h, control line for the selectivity index; series mostly up to 57.5 µM
# In short: as §2
# [15] = system: JEG-3; assay: as above; settings: Gynecologic cancer cell panel viability, ATPlite luminescence, 48 h; series mostly up to 57.5 µM
# In short: as §2
# [16] = system: OV90; assay: as above; settings: Gynecologic cancer cell panel viability, ATPlite luminescence, 48 h; series mostly up to 57.5 µM
# In short: as §2
# [17] = system: CRL-7250; assay: qHTS assay to identify novel small-molecules to repurpose for Merkel cell carcinoma treatment (AID 1296009); settings: MCC and control cell lines, CellTiter-Glo viability, 72 h; further: nearly all actives have a fitted effect of over 60% in size
# In short: as §1
# [18] = system: HACAT; assay: as above; settings: MCC and control cell lines, CellTiter-Glo viability, 72 h; at 44.8 µM (top of the series) unless noted
# In short: as §1
# [19] = at 44.8 µM (top of the series) unless noted
# Potency means the concentration at half of the fitted maximal effect.
compound,measurement,setting,value
CCC(CC)(CNC(=O)CCCO)c1cccc(OC)c1,outcome,[1],inactive
same,outcome,[2],inactive
same,Potency,[3],inactive
same,Potency,[4],inactive
same,Potency,[5],inactive
same,outcome,[6],inactive
same,Potency,[7],inactive
same,Potency,[8],inactive
same,Potency,[9],inactive
same,outcome,[10],inactive
same,outcome,[11],inactive
same,Potency,[12],inactive
same,Potency,[13],inactive
same,outcome,[14],inactive
same,outcome,[15],inactive
same,Potency,[16],inactive
O=C1OC(CN2CCOCC2)CN1/N=C/c1ccc([N+](=O)[O-])o1 (stereo unspecified),outcome,[17]; [19],inactive
c1ccc(N2CCNCC2)cc1,outcome,[1],inactive
same,outcome,[18],inactive
same,outcome,[2],inactive
same,Potency,[3],inactive
same,Potency,[4],inactive
same,Potency,[5],inactive
same,outcome,[6],inactive
same,Potency,[7],inactive
same,Potency,[8],inactive
same,Potency,[9],inactive
same,outcome,[10],inactive
same,outcome,[11],inactive
same,Potency,[12],inactive
same,Potency,[13],inactive
same,outcome,[14],inactive
same,outcome,[15],inactive
same,Potency,[16],inactive
C[C@]12CC[C@H]3[C@@H](CCC4=CC(=O)CC[C@@H]43)[C@@H]1CC[C@@H]2OC(=O)CCC1CCCCC1,outcome,[1],inactive
same,outcome,[17]; [19],inactive
same,outcome,[2],inactive
same,Potency,[3],inactive
same,Potency,[4],inactive
same,outcome,[6],inactive
same,Potency,[8],18800 nM (active)
same,Potency,[9],inactive
same,outcome,[10],inactive
same,outcome,[11],inactive
same,Potency,[12],inactive
same,Potency,[13],11200 nM (active)
same,outcome,[14],inactive
same,outcome,[15],inactive
same,Potency,[16],inactive
CCS(=O)(=O)CCn1c([N+](=O)[O-])cnc1C,outcome,[17]; [19],inactive
O=C(O)c1ccc(=O)[nH]c1,outcome,[1],inactive
same,outcome,[17]; [19],inactive
same,outcome,[18],inactive
same,outcome,[2],inactive
same,Potency,[3],inactive
same,Potency,[4],inactive
same,Potency,[5],inactive
same,outcome,[6],inactive
same,Potency,[7],inactive
same,Potency,[8],inactive
same,Potency,[9],inactive
same,outcome,[10],inactive
same,outcome,[11],inactive
same,Potency,[12],inactive
same,Potency,[13],inactive
same,outcome,[14],inactive
same,Potency,[16],inactive
Nc1ccn([C@@H]2O[C@H](CO)[C@@H](O)C2O)c(=O)n1 (stereo partly specified),outcome,[17]; [19],inactive
CC(C(=O)c1ccccc1)N(C)C (stereo unspecified),max response,[1],-10.7%
same,outcome,[18],inactive
same,outcome,[2],inactive
same,Potency,[3],inactive
same,Potency,[4],inactive
same,Potency,[5],inactive
same,Potency,[7],inactive
same,Potency,[8],inactive
same,outcome,[11],inactive
same,Potency,[12],inactive
same,Potency,[13],inactive
same,outcome,[15],inactive
same,Potency,[16],inactive
CC(C)(C)C(=O)Oc1ccc(S(=O)(=O)Nc2ccccc2C(=O)NCC(=O)O)cc1,outcome,[17]; [19],inactive
COc1cccc2c1C(=O)c1c(O)c3c(c(O)c1C2=O)C[C@@](O)(C(=O)CO)CC3OC1CC(N2CCOC(OC)C2)C(O)C(C)O1 (stereo partly specified),Potency,[1],6.7 nM (active)
same,Potency,[7],18.8 nM (active)
same,Potency,[8],23.7 nM (active)
same,Potency,[9],282 nM (active)
same,Potency,[13],224 nM (active)
same,Potency,[16],447 nM (active)
CC(C)(Oc1ccc(Cl)cc1)C(=O)O,outcome,[17]; [19],inactive
C[C@]12Cc3cn[nH]c3C[C@@H]1CC[C@@H]1[C@@H]2CC[C@@]2(C)[C@H]1CC[C@]2(C)O,max response,[1],3.99%
same,outcome,[2],inactive
same,Potency,[3],inactive
same,Potency,[4],inactive
same,Potency,[5],inactive
same,Potency,[8],inactive
same,Potency,[9],inactive
same,outcome,[10],inactive
same,outcome,[11],inactive
same,Potency,[12],inactive
same,Potency,[13],inactive
same,outcome,[14],inactive
same,outcome,[15],inactive
same,Potency,[16],inactive
NS(=O)(=O)c1cc(C(=O)NN2C[C@H]3[C@H]4CCC(C4)[C@H]3C2)ccc1Cl,outcome,[17]; [19],inactive
COc1ccc(C2CNC(=O)C2)cc1OC1CCCC1 (stereo unspecified),outcome,[17]; [19],inactive
COc1cc2c(Nc3ccc(Br)cc3F)ncnc2cc1OCC1CCN(C)CC1,outcome,[17]; [19],inactive
COc1cc2nc(Cl)nc(N)c2cc1OC,outcome,[17]; [19],inactive
Nc1ncnc2c1ncn2[C@@H]1O[C@H](CO)[C@@H](O)[C@H]1O,outcome,[17]; [19],inactive
O=C1O[C@H](CO)[C@@H](O)[C@H](O)[C@H]1O,outcome,[17]; [19],inactive
CCC1=C(C)CN(C(=O)NCCc2ccc(S(=O)(=O)NC(=O)NC3CCC(C)CC3)cc2)C1=O (stereo unspecified),outcome,[17]; [19],inactive
CC(C)Cn1cnc2c(N)nc3ccccc3c21,outcome,[17]; [19],inactive [at 17.4 µM]
CNNCc1ccc(C(=O)NC(C)C)cc1,outcome,[17]; [19],inactive
C/C(=C(\CCO)SS/C(CCO)=C(\C)N(C=O)Cc1cnc(C)nc1N)N(C=O)Cc1cnc(C)nc1N,outcome,[17]; [19],inactive
CC(C)(C)NCC(O)COc1ccc(NC(=O)NC2CCCCC2)cc1 (stereo unspecified),outcome,[17]; [19],inactive
O=C(NCC1CCCCN1)c1cc(OCC(F)(F)F)ccc1OCC(F)(F)F (stereo unspecified),outcome,[17]; [19],inactive
O=C(NC(Cc1cc(=O)[nH]c2ccccc12)C(=O)O)c1ccc(Cl)cc1 (stereo unspecified),outcome,[17]; [19],inactive
CC1(C)Oc2ccc(C#N)cc2[C@@H](N2CCCC2=O)[C@@H]1O,outcome,[17]; [19],inactive
NC(CS)C(=O)O (stereo unspecified),outcome,[17]; [19],inactive
Cc1cc(NS(=O)(=O)c2ccc(N)cc2)no1,outcome,[17]; [19],inactive
CCCCCCCCCCC[C@@H](C[C@@H]1OC(=O)[C@H]1CCCCCC)OC(=O)[C@H](CC(C)C)NC=O,outcome,[17]; [19],inactive
CC(=O)[C@H]1CC[C@H]2[C@@H]3C[C@H](C)C4=CC(=O)CC[C@]4(C)[C@H]3[C@@H](O)C[C@]12C,outcome,[17]; [19],inactive
CC1COc2c(N3CCN(C)CC3)c(F)cc3c(=O)c(C(=O)O)cn1c23 (stereo unspecified),outcome,[17]; [19],inactive
CCOC(=O)/C=C(C)/C=C/C=C(C)/C=C/c1c(C)cc(OC)c(C)c1C,outcome,[17]; [19],inactive
Cc1ncc([N+](=O)[O-])n1CC(C)O (stereo unspecified),outcome,[17]; [19],inactive
Cc1[nH]cnc1-c1ccc(Cl)cc1,outcome,[17]; [19],inactive
Cc1ccc(C(C)C)c(O)c1,outcome,[17]; [19],inactive
O=C(O)c1ccc[n+]([O-])c1,outcome,[17]; [19],inactive
NC(N)=NS(=O)(=O)c1ccc(N)cc1,outcome,[17]; [19],inactive
Nc1cc(=O)[nH]c(N)n1,outcome,[17]; [19],inactive
CC1(COc2ccc(CC3SC(=O)NC3=O)cc2)CCCCC1 (stereo unspecified),outcome,[17]; [19],inactive
Cc1cc(OI)c(C(C)C)cc1-c1cc(C(C)C)c(OI)cc1C,outcome,[17]; [19],inactive
Cc1c(NC(C)C)c(=O)n(-c2ccccc2)n1C,outcome,[17]; [19],inactive
CN1N=C(C(N)=O)CCC1=O,outcome,[17]; [19],inactive
COC(=O)CCCCC(CCSS/C(CCO)=C(\C)N(C=O)Cc1cnc(C)nc1N)SC(C)=O (stereo unspecified),outcome,[17]; [19],inactive
Cc1ccccc1OCC(O)CO (stereo unspecified),outcome,[17]; [19],inactive
CC(N=C(NC#N)Nc1ccncc1)C(C)(C)C (stereo unspecified),outcome,[17]; [19],inactive
CC(C)=CCC/C(C)=C/CO,outcome,[17]; [19],inactive
O=c1cc[nH]c(=O)[nH]1,outcome,[17]; [19],inactive
Cc1cnc(NS(=O)(=O)c2ccc(N)cc2)nc1,outcome,[17]; [19],inactive
Nc1ccc(S(=O)(=O)Nc2ccnn2-c2ccccc2)cc1,outcome,[17]; at 17.4 µM (top of the series),inactive
same,outcome,[17]; at 44.8 µM (top of the series),inactive
O=C(O)Cc1cccc2ccccc12,outcome,[17]; at 44.8 µM (top of the series),inactive
same,outcome,[17]; at 92 µM (top of the series),inactive
C[C@]12CCC(=O)C=C1CC[C@@H]1[C@H]3CC[C@](C)(O)[C@@]3(C)CC[C@@H]12,outcome,[2],inactive
same,Potency,[3],inactive
O=c1c(C2CC(c3ccc(-c4ccc(Br)cc4)cc3)Cc3ccccc32)c(O)sc2ccccc12 (stereo unspecified),outcome,[2],inactive
same,Potency,[3],inactive
same,Potency,[4],inactive
same,Potency,[5],inactive
O=C1OC(CCN2CCCCC2)OC1(c1ccccc1)c1ccccc1 (stereo unspecified),Potency,[4],21100 nM (active)
same,Potency,[5],6680 nM (active)
